# Only some compounds are listed: those with a hit (about 18% of all), similar ones and a draw of the others.
# IL-1B inflam inh – inhibitors of inflammasome signaling (IL-1 beta secretion). 360,000 compounds, 4.7% hits. THP-1 LPS/ATP IL-1B secretion, AlphaLISA, 16 h; active compounds read low. activity change, % at 57.5 µM. AID 743279; in the data active means activity change below about -50%; inconclusive means mostly about -30% to -49%
#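 Secreted IL-1B measured by AlphaLISA bead assay after 16 h compound exposure of THP-1 cells; compounds (final up to 57.5 uM) added 1 h before LPS (250 ng/mL) and ATP (1.25 mM) stimulation; lower signal means less secretion.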
# LDHA inh – blocks human lactate dehydrogenase A; AID 1347041; 480,000 compounds, 0.15% hits; purified LDHA, NADH/diaphorase-resazurin fluorescence; active compounds read low; activity change, % (values are at about 110 or 230 µM); P00338; in the data active means activity change below about -30%; inconclusive means mostly about -25% to -30%;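 further: plate controls were DMSO wells for no effect and wells without enzyme for full effect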
#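 Enzyme activity of human lactate dehydrogenase 5 (2 nM; 0.06 mM NADH, 0.2 mM pyruvate, 5 min, RT) is measured via a resazurin/diaphorase fluorescence readout of residual NADH.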
# RORgamma inh – ROR gamma (mouse) transcription inhibition; P51450; Drosophila S2 Gal4-RORgamma UAS-luciferase reporter, 20 h; Potency, µM (top dose mostly 53.6 µM), without a hit: at the top dose activity change, negative = inhibition, most hits filed as inhibitors; 310,000 compounds, 5.4% hits; further: potency means the concentration at half of the fitted maximal effect; nearly all actives have a fitted effect of over 60% in size
# Target sequence (P51450 whole entry, looked up, the tested form may be a part): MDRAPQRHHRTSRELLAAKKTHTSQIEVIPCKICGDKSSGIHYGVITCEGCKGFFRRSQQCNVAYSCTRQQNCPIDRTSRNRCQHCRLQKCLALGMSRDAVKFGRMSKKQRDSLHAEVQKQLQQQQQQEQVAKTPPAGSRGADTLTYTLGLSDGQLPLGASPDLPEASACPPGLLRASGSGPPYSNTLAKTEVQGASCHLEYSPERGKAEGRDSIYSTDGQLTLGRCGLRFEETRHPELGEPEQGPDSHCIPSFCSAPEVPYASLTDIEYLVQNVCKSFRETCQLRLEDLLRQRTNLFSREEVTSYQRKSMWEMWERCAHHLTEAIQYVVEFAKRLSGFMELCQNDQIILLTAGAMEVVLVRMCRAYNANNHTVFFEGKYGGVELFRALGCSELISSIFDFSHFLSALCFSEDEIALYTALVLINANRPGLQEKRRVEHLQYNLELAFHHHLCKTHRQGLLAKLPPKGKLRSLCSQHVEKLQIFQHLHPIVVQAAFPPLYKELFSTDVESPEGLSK
#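 Drosophila S2 cells stably expressing Gal4-DBD/mouse RORγ fusion under metallothionein promoter plus UAS-luciferase; compound 1 h, then 700 uM CuSO4 induction for 20 h at ambient temperature; inhibition read as reduced luminescence.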
# VP16 counter – counter-screen for ROR gamma inhibitors: Gal4-VP16 reporter | 310,000 compounds, 3.5% hits | Potency, µM (top dose mostly 53.6 µM), for inactives: at the highest dose activity, negative = inhibition, actives largely listed as inhibitors | AID 2546 | Drosophila S2 Gal4-VP16 UAS-luciferase, luminescence, 20 h;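 further: Gal4-VP16 expression switched on by copper sulfate through the metallothionein promoter; potency means the concentration at half of the fitted maximal effect; nearly all actives have a fitted effect of over 50% in size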
# DT40 TDP1 CPT – growth inhibition of DT40 Tdp1-/-;hTDP1 cells with camptothecin (screen for TDP1 inhibitors). 420,000 compounds, 12% hits. Potency, µM (highest dose often 46.2 µM), for inactives: top-dose activity change, negative = growth inhibition, actives largely listed as inhibitors. chicken DT40 Tdp1-/-;hTDP1 cells + 20 nM CPT, ATP luminescence, 48 h; further: potency means the concentration at half of the fitted maximal effect; nearly all actives have a fitted effect of over 55% in size
#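 Chicken DT40 Tdp1-/- cells stably complemented with human TDP1 were seeded at 400 cells/well in medium containing 20 nM camptothecin, exposed to pin-transferred compounds, and grown at 37 °C for at least 48 hr. Viability was read as ATP luminescence.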
# TDP1 cell noCPT – qHTS for Inhibitors of human tyrosyl-DNA phosphodiesterase 1 (TDP1): qHTS in cells in absence of CPT; DT40 Tdp1-/- hTDP1 cells, no CPT, ATP luminescence, 48 h; Potency, µM (series often up to 46.2 µM), without a hit: top-dose activity change, negative = growth inhibition, most hits filed as inhibitors; 420,000 compounds, 15% hits; AID 686978, 2013; further: potency means the concentration at half of the fitted maximal effect; nearly all actives have a fitted effect of over 55% in size
#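 Camptothecin absent (DMSO only). Human TDP1-complemented DT40 knockout cells, 400 cells/well, 37 °C for minimum 48 hr; ATP measured via CellTiter-Glo, 30 min dark incubation, luminescence.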
# Starred values were filed as active, the others as inactive; ? = inconclusive; nt = no result shown; [ ] = another dose, or the depositor's remark. Unless noted, the call rests on the fitted dose curve; in most records, active means well fitted curve in the direction sought with a large enough effect; inconclusive means small, poorly fitted or top-dose-only effect, or another doubt; inactive means no such curve, though single readings can be large; an effect the other way counts as inactive or inconclusive. Unless noted, on the % scale 0 is the no-effect control and ±100 the full control effect.
SMILES,IL-1B inflam inh,LDHA inh,RORgamma inh,VP16 counter,DT40 TDP1 CPT,TDP1 cell noCPT
COc1cccc(OC)c1C(=O)Oc1ccc2c(c1)O/C(=C\c1cccs1)C2=O,nt,17,nt,nt,nt,nt
Cc1oc(-c2ccc(-c3ccccc3)cc2)nc1CN(CCO)C(C)C,-82*,-1,7.9µM*,?,15%,?
CCOc1ccc(NC(=O)C2CCN(C(=O)N3CC(C)Oc4ccc(Cl)cc43)CC2)cc1 (configuration not stated),nt,-5,nt,nt,23µM*,15µM*
CCOc1ccc(Oc2ccccc2NC(=O)c2cccc(CN3CCCC3=O)c2)cc1,nt,1,nt,nt,nt,nt
CN(C(=O)Cn1nc(-c2ccc(Cl)cc2)ccc1=O)C1CCS(=O)(=O)C1 (configuration not stated),nt,8,nt,nt,nt,nt
CCOc1ccc(NC(=O)Cc2coc3cc(C)c(C(C)C)cc23)cc1S(=O)(=O)N1CCCC1,nt,13,nt,nt,nt,nt
CC1CCN(C(=S)c2cn(Cc3cccc(F)c3)c3ccccc23)CC1,-6,-4,10µM*,?,-21%,?
N#C/C(=C(/O)c1ccc(Br)s1)c1nc2ccccc2[nH]1,18,-5,1µM*,0%,4.6µM*,7.3µM*
CCC(=O)NC(c1cc(Cl)c2cccnc2c1O)C1CC1 (configuration not stated),nt,11,nt,nt,nt,nt
COc1ccccc1NC(=O)C1=CCN(Cc2ccccc2F)CC1,nt,3,nt,nt,nt,nt
CCN(CC(=O)N(C)C)C(=O)Cn1c(C)c(Br)c2ccccc21,nt,-18,nt,nt,nt,nt
Cc1n[nH]c(=S)n1/N=C/c1ccccc1OCc1ccc(Cl)cc1Cl,12,-5,2.8µM*,7.1µM*,?,?
CC(=O)NC(C)c1ccc(O)cc1 (configuration not stated),nt,4,nt,nt,nt,nt
CCCCSc1nnc2n(CCc3ccccc3)c(=O)c3c4c(sc3n12)COC(C)(C)C4,-3,-2,6%,10%,23µM*,23µM*
O=S(=O)(CC(CN1CCCCC1)N1CCCCC1)c1ccc2ccccc2c1 (configuration not stated),-97*,1,13µM*,?,5.2µM*,2.6µM*
COCCCNC(=O)CCc1c(C)nc2c(c(C)nn2-c2ccc(C)cc2)c1C,27,-3,-1%,-10%,?,-28%
O=S(=O)(c1ccccc1C(F)(F)F)N1CCN(c2nc(-c3cccs3)nc3ccccc23)CC1,nt,4,nt,nt,13µM*,11µM*
Cc1ccc(S(=O)(=O)N2CCCCC2CCNC(=O)C(=O)NCc2ccco2)cc1 (configuration not stated),-17,-10,nt,nt,13µM*,7.3µM*
COc1ccc(C2=NS(=O)(=O)N(C)C(C(=O)N3CCCC3)=C2)cc1,nt,-25,nt,nt,nt,nt
COc1ccc(C(=O)NCc2ccc(-c3csc(C)n3)s2)cc1F,nt,-8,nt,nt,nt,nt
O=C(CSc1nc(=O)n(Cc2cccnc2)c2c1CCC2)N1CCCCCC1,nt,1,nt,nt,nt,nt
Cc1cc(NCCCn2ccnc2)n2nc(-c3ccc(Cl)cc3)cc2n1,-65*,0,?,?,-22%,?
CC(=O)c1csc(NC(=O)c2nn(C(C)C)c(=O)c3ccccc23)n1,nt,-6,nt,nt,nt,nt
COc1ccc(NC(=O)c2c(C)oc3ccc(O)c(CN4CCCC4)c23)cc1Cl,nt,-2,nt,nt,?,?
COc1ccc(-c2nc3cc(C)ccn3c2NC(=O)c2ccc(F)cc2)cc1,nt,1,nt,nt,-7%,?
SMILES,IL-1B inflam inh,LDHA inh,RORgamma inh,VP16 counter,DT40 TDP1 CPT,TDP1 cell noCPT
O=C(COc1ccccc1)N[C@@H]1c2ccccc2CC[C@H]1OCc1ccccc1,-10,3,nt,nt,?,26µM*
CCOC(=O)C1CCN(CC(O)COCc2ccc3c(c2)OCO3)CC1 (configuration not stated),1,-2,-2%,1%,-10%,11%
O=C(NN(c1ccccc1)c1ccccc1)c1ccc([N+](=O)[O-])o1,-93*,12,?,7%,?,?
COc1cc(C(C)=O)ccc1OCC(=O)Nc1ccc(Cl)c(S(=O)(=O)N2CCOCC2)c1,0,-1,nt,nt,23µM*,18µM*
COC(=O)[C@]12CCCCC=C1N(Cc1ccc3c(c1)OCO3)C(=O)[C@H](CC(=O)N1CCCC1)C2,6,1,nt,nt,?,?
COc1ccc(NC(=O)c2cccc3ccccc23)cc1,-7,0,1%,?,18µM*,21µM*
CSc1cccc(NC(=O)c2cc(Br)ccc2Cl)c1,nt,2,nt,nt,nt,nt
C/C(=N\NC(=O)c1cccc(C)c1)c1ccc(N2CCOCC2)cc1,7,-5,?,4%,?,-12%
Cc1ccc(Cl)cc1N1CCN(C(=O)c2ccc(CS(=O)Cc3ccc(Cl)cc3)o2)CC1 (configuration not stated),?,-1,5%,-4%,13µM*,?
O=C(NCCCNC(=O)c1ccccc1F)c1cc2ccccc2[nH]1,nt,3,nt,nt,nt,nt
CCCS(=O)(=O)N1CCCC1C(=O)NC1CCCC1 (configuration not stated),nt,0,nt,nt,nt,nt
CCOC(=O)C1=C(C)N(C)C(C)=C(C(=O)OCC)C1c1ccc(Cl)cc1,?,4,-25%,22µM*,?,?
C=CC[C@@H](CC(=O)N(CCO)Cc1ccccc1)C(=O)N[C@@H](C)COC(=O)[C@@H](CC=C)Cc1ccc(F)cc1,-3,1,nt,nt,?,16µM*
CC1c2ccsc2CCN1C(=O)c1n[nH]c(=O)c2ccccc12 (configuration not stated),nt,-5,nt,nt,nt,nt
S=C1NC2(CCCC2)N=C1c1ccccc1,13,-3,5µM*,-3%[10 µM],0%,-2%
c1ccc2c(c1)Sc1cnccc1N2CC1CO1 (configuration not stated),-11,-14,nt,nt,4.1µM*,10µM*
O=C(COC(=O)COc1ccc(C2SCCCS2)cc1)Nc1c(F)cccc1F,nt,0,nt,nt,nt,nt
CCOC(=O)Nc1ccc2c(c1)Nc1ccccc1S2,-66*,1,31%,-13%,23µM*,21µM*
